# From PubChem
# CtBP-E1A inh: blocks the CtBP interaction with E1A | AlphaScreen GST-E1A/His-CtBP binding, 1536-well; hits give low values | activity change, % (no concentration beside the values) | 340,000 tested, 0.49% active; in the data active = activity change below about -65%; inconclusive = mostly about -30% to -63%; note: % is set by controls: 0 for no effect and ±100 for the full control effect
#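 Homogeneous bead-based format: GST-tagged E1A captured on glutathione donor beads, His-tagged CtBP on nickel acceptor beads; compounds precede bead addition by 2 h at 37 °C.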
# BAZ2B inh: inhibitors of human BAZ2B bromodomain | 360,000 tested, 4.4% active | AID 504333 | Potency, µM (series often up to 114 µM), inactives show top-dose activity change, negative = inhibition, usual class: inhibitors | AlphaScreen BAZ2B-H3K14Ac peptide displacement; note: potency is the fitted concentration of half-maximal effect; % is set by controls: 0 for no effect and ±100 for the full control effect; nearly all actives have a fitted effect of over 60% in size
#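 Multi-concentration screen (max 110 uM) measuring displacement of acetylated histone H3 peptide from BAZ2B by AlphaScreen, using 50 nM protein, 50 nM peptide and 10 ug/mL streptavidin donor plus Ni-chelate acceptor beads.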
# JMJD2A Tudor inh: JMJD2A Tudor domain (human) inhibition; O75164; AlphaScreen JMJD2A-Tudor / H3K4me3 peptide binding; Potency, µM (doses to about 114 µM), without a hit: at the top dose activity change, negative = inhibition, usual class: inhibitors; 390,000 tested, 4.4% active; AID 504339; note: potency is the fitted concentration of half-maximal effect; % is set by controls: 0 for no effect and ±100 for the full control effect; nearly all actives have a fitted effect of over 50% in size
# Six1-Eya2 blk: blocks human Six1 binding to Eya2; Q15475+O00167; AlphaScreen GST-Six1/His-Eya2 binding, biochemical; hits give low values; activity change, % (concentration not given with the values); 360,000 tested, 0.56% active; in the data active = activity change below about -65%; inconclusive = mostly about -30% to -63%; note: % is set by controls: 0 for no effect and ±100 for the full control effect
#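 GST-Six1 + His-Eya2 (5X stock: 250/500 nM); Tris pH 8.0, 300 mM NaCl, 0.05% BSA, 0.02% Tween 20; GSH donor/Ni acceptor beads; 1 h 37 °C dark; AlphaScreen readout.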
# G9a inh: inhibitors of human histone lysine methyltransferase G9a; Q96KQ7; G9a H3K9 monomethylation, AlphaScreen, 2 h; Potency, µM (highest dose often 102 µM), for inactives: top-dose activity, negative = inhibition, usual class: inhibitors; 350,000 tested, 8.8% active; AID 504332; note: potency is the fitted concentration of half-maximal effect; % is set by controls: 0 for no effect and ±100 for the full control effect; nearly all actives have a fitted effect of over 75% in size
# Target sequence (Q96KQ7 913-1193 limits assumed): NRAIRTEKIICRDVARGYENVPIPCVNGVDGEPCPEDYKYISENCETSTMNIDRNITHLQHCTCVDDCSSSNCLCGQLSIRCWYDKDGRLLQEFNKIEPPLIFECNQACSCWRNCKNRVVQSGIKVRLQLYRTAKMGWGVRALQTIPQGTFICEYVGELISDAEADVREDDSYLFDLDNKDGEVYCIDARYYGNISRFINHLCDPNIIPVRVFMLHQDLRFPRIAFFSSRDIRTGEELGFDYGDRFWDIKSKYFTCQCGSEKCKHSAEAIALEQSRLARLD
#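 Using a bead-based AlphaScreen, monomethylated H3K9 product from 2 h room-temperature reactions (G9a 20 nM, peptide 500 nM, SAM 20 uM) was detected with 0.5 ug/mL rabbit anti-H3K9me1 antibody.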
# HP1b binding inh: blocks HP1-beta chromodomain binding to methylated histone tails; 390,000 tested, 0.56% active; Potency, µM (titrated, usually from 114 µM), for the others: at the top dose activity change, negative = inhibition, actives largely listed as inhibitors; P83916; AlphaScreen HP1-beta / biotin-H3K9me3 peptide binding; note: potency is the fitted concentration of half-maximal effect; nearly all actives have a fitted effect of over 70% in size
# Target sequence (P83916 whole entry, looked up): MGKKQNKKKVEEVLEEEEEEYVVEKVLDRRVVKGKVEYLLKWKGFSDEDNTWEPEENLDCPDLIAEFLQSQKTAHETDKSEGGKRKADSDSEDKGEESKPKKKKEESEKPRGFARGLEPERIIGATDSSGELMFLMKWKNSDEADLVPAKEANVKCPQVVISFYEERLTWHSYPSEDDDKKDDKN
#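 AlphaScreen: HP1-beta (50 nM) preformed 30 min with biotin-H3(1-18)K9me3 peptide (50 nM) in PBS pH 7.4, 0.01% Tween-20. Compound added for 30 min at RT, then streptavidin donor/nickel chelate acceptor beads (10 ug/mL) for 30 min.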
# * marks the source's active call; other numbers are inactive results; u = inconclusive; x = no result given; [ ] = another dose, or the depositor's remark. Compounds with a hit are over-represented: about 10% of the library has one in this group of screens. Unless noted, calls come from the whole dose curve; as a rule, active = well fitted inhibition curve with a large enough effect; inconclusive = small, poorly fitted or top-dose-only effect; inactive = no such curve, though single readings can be large or run the other way.
SMILES,CtBP-E1A inh,BAZ2B inh,JMJD2A Tudor inh,Six1-Eya2 blk,G9a inh,HP1b binding inh
COc1ccccc1Nc1nc(N)nc(CSC(=S)N2CCCCC2C)n1 (stereo not given),-4,-27%,-28%,0,4%[59 µM],-1%
Cc1cc(=O)oc2cc(OCC(=O)Nc3c(C(C)C)cccc3C(C)C)ccc12,x,-4%,-17%,x,9%[59 µM],2%
COc1ccc(CN2CCC[C@]3(N[C@H](c4ccccc4)[C@@H]4C(=O)N(C)C(=O)[C@@H]43)C2=O)cc1,0,x,x,9,x,x
CCN1CCN(c2ccc(S(=O)(=O)N3CCCCC3)cc2NC(=O)c2ccc([N+](=O)[O-])s2)CC1,-2,-7%,u,-4,10µM*,u
N#Cc1c([N+](=O)[O-])cc([N+](=O)[O-])cc1S(=O)(=O)Cc1ccccc1,-14,u,79µM*,u,u,-38%
COc1ccc(C(=O)N/C(=C\c2cccs2)C(=O)N2CCN(C)CC2)cc1OC,0,-9%,-1%,13,19%,3%
Nc1nc(SCn2nnc3ccccc3c2=O)n[nH]1,x,-11%,-10%,4,50µM*,19%
CCC(C)NC(=O)C(=O)Nc1c2c(nn1-c1ccccc1)CS(=O)(=O)C2 (stereo not given),x,u,45µM*,x,u,-14%
COc1cccc(-c2nnc3n2N=C(c2ccccc2OC)CS3)c1,x,x,-25%,x,x,x
C#CCOCCOCCOCCNc1nc(N2CCN(C(=O)[C@H](CCCN=C(N)N)n3cc(C(N)[C@@H](C)CC)nn3)CC2)nc(N2CCN(C(=O)[C@H](CC(N)=O)n3cc([C@@H](N)CC(N)=O)nn3)CC2)n1 (stereo not given in full),-14,x,22µM*,-8,x,6%
COc1ccc(S(=O)(=O)N2CCCC(C(=O)NCc3cccnc3)C2)cc1OC (stereo not given),5,-8%,10%,0,-9%,16%
Nc1ccc(N2CCN(c3ccc(F)cc3)CC2)cc1,-11,35µM*,u,14,x,u
COc1ccc(Nc2nc(C#N)nc(NC3CCCC3)n2)cc1,x,x,-29%,x,x,x
O=C(O)c1cccc(N2C(=O)/C(=C/c3ccc(SCc4ccc(Cl)cc4)o3)SC2=S)c1,-4,32µM*,45µM*,u,20µM*,-16%
O=C1c2ccccc2-c2onc3c(Oc4ccccc4)cc(O)c1c23,x,35µM*,x,x,u,x
Cc1cccc(NC(c2ccccc2F)c2ccc3ccc(C)nc3c2O)n1 (stereo not given),x,-9%,u,x,-7%[59 µM],19%
CCOC(=O)c1c(C)n(CC(O)c2ccccc2)c2ccc(O)cc12 (stereo not given),-5,u,-25%,-16,56µM*,17%
C=CCSC(=C(C#N)C#N)c1cc2c([nH]1)CCCC2,-1,50µM*,50µM*,-5,-48%[12.7 µM],u
COc1ccc(-c2nc3scc(CCNS(=O)(=O)c4cccs4)n3n2)cc1,x,-10%,-17%,x,-16%[59 µM],33%
COc1ccccc1N(CC(=O)NCc1ccco1)S(=O)(=O)c1ccc(C)cc1,-1,45µM*,35µM*,0,32µM*,45µM*
CC1(C)CC(=O)C=C(c2ccc(COC(=O)c3cccc(C(F)(F)F)c3)cc2)C1=O,4,x,x,-4,x,x
COc1cccc(OC)c1C(=O)Nc1ccc(-c2nc3ncccc3o2)cc1,x,3%,-6%,x,-3%[59 µM],19%
Cc1ccc(Cl)cc1N1CCN(C(=O)CSc2cc(=O)n(C)c3ccccc23)CC1,x,x,u,x,-38%[59 µM],16%
Cc1ccc2[nH]c(=O)c(C(c3nnnn3CC3CCCO3)N3CCCc4ccccc43)cc2c1 (stereo not given),-7,u,u,-17,50µM*,-12%
CCC(C(=O)Nc1cccc(Cl)c1C)n1nc(C)c2sc3ccccc3c2c1=O (stereo not given),x,-8%,-18%,x,-8%[59 µM],19%
SMILES,CtBP-E1A inh,BAZ2B inh,JMJD2A Tudor inh,Six1-Eya2 blk,G9a inh,HP1b binding inh
O=C(Nc1cc(Cl)ccc1-n1cncn1)c1cccc(S(=O)(=O)N2CCOCC2)c1,-10,8%,-11%,2,26%[2.33 µM],35%
COC(=O)c1cccc(N2C(=O)C(Cl)=C(N3CCOCC3)C2=O)c1,0,-9%,-32%,1,50µM*,62%
O=C(NCCCn1ccnc1)c1ccco1,-2,u,u,1,-25%[12.7 µM],9%
O=C(CN1CCCCC1)N1CCCc2ccccc21,9,50µM*,2.5µM*,2,u,u
CC1CC(C)(C)CC2(C1)NC(=S)N(c1ccccc1)N2 (stereo not given),5,-10%,-21%,3,28µM*,40%
CCCC[n+]1c2ccccc2cc2ccccc21,x,56µM*,40µM*,4,1.3µM*,24%
O=C(CCc1ccccc1)N1CCN(S(=O)(=O)c2cccs2)CC1,13,-12%,1%,4,25%,22%
O=C(N/C(=C\c1ccc([N+](=O)[O-])cc1)C(=O)N1CCCCC1)c1ccccc1Br,2,-31%,-21%,4,-26%,3%
CCS(=O)(=O)C1=NN2C(=N)/C(=C\c3ccc(OC(=O)c4ccco4)c(Br)c3)C(=O)N=C2S1,x,50µM*,x,x,-17%[59 µM],x
O=C(O)CCc1ccc(-c2cccs2)n1CC1CCCO1 (stereo not given),-5,-33%,u,3,18µM*,-2%
Cc1nc(/C(=N/O)C(N)=O)cs1,-22,50µM*,-15%[11.4 µM],-13,13µM*,9%
CN(N)C(=S)Nc1ccc(F)cc1,-2,-17%,-8%,4,50µM*,43%
CCOC(=O)c1c(N)n(-c2ccc(OCC)cc2)c2nc3ccccc3nc12,x,-1%,-9%,x,-22%[59 µM],29%
O=C(NCc1ccccc1F)C(=O)NCC(c1cccs1)S(=O)(=O)c1cccs1 (stereo not given),x,-13%,-3%,x,23%[59 µM],9%
Cc1ccc(-c2nn[nH]n2)cc1,6,-1%,-15%,4,-17%[59 µM],35%
O=C1N=c2ccccc2=C1c1c(O)n(-c2cccc(F)c2)[nH]c1=O,0,u,u,-7,4µM*,u
CCOc1ccc(C(=O)NC(=S)Nc2ccc(N3CCCCC3)cc2)cc1[N+](=O)[O-],u,8.9µM*,u,-27,6.3µM*,11µM*
CC(C)Oc1ccccc1C1CC(=O)Nc2cc3c(cc21)OCCO3 (stereo not given),-20,50µM*,u,-16,-9%[59 µM],-11%
